Where “and” joins values, the source holds several entries; their conditions need not be identical. Identical values can stand only once. Results filed as inconclusive are left out. Where a call stands in place of a potency, no number is given. More than one record can exist for a structure, and the calls need not agree. Calls of active or inactive are those of the source. Calls follow the shape of the dose curve; as a rule, active = well fitted curve in the direction sought with a large enough effect in the repeat runs; inconclusive = weak or mixed curves; inactive = no such curve, though single readings can be large; an effect the other way counts as inactive or inconclusive.
Legend:
[1] = qHTS RealTime-Glo MT Cell Viability Assay in HepG2 cells - 40 hour (AID 1224870); also: nearly all actives have a fitted effect of over 50% in size; also: potency is read from the fitted curve at half-maximal effect
Summary of the method: (§1)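 HepG2 cells (600/well) mixed with RealTime-Glo MT reagent, settled 5 h at 37 C/5% CO2 before compound addition. Nonlytic NanoLuc luminescence from viable-cell prosubstrate reduction read repeatedly during 40 h treatment at 37 C.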

[2] = A CellTox Green Cytotoxicity Assay to monitor cytotoxicity in HEK293 cells - 40 hour (AID 1224871); also: nearly all actives have a fitted effect of over 45% in size; also: potency is read from the fitted curve at half-maximal effect
Summary of the method: (§2)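 Fluorescence from a DNA-binding dye excluded by viable cells was measured repeatedly in the same HEK293 wells (600 cells/well) during continuous compound exposure at 37 C. Each assay gives one read point: 0, 8, 16, 24, 32 or 40 h.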

[3] = qHTS RealTime-Glo MT Cell Viability Assay in HEK293 cells - 16 hour (AID 1224872); also: nearly all actives have a fitted effect of over 50% in size; also: potency is read from the fitted curve at half-maximal effect
Summary of the method: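 Homogeneous bioluminescent viability format in HEK293 cells (600 cells/well). Following 5 h at 37 C/5% CO2, 23 nL compound was pintooled; the signal was measured repeatedly during 40 h incubation.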

[4] = qHTS RealTime-Glo MT Cell Viability Assay in HepG2 cells - 8 hour (AID 1224873); also: nearly all actives have a fitted effect of over 55% in size; also: potency is read from the fitted curve at half-maximal effect
Summary of the method: as §1

[5] = qHTS RealTime-Glo MT Cell Viability Assay in HEK293 cells - 40 hour (AID 1224874); conditions: RealTime-Glo luminescence; max response: stronger effect = lower value; also: nearly all actives have a fitted effect of over 50% in size; also: potency is read from the fitted curve at half-maximal effect
Summary of the method: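 Luminescence, which tracks viable cell number through reduction of the prosubstrate to a NanoLuc substrate, was read over continuous 37 C culture. Cells (600/well) were premixed with reagent and rested 5 h before 23 nL of compound in DMSO was pinned.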

[6] = A CellTox Green Cytotoxicity Assay to monitor cytotoxicity in HEK293 cells - 24 hour (AID 1224875); also: nearly all actives have a fitted effect of over 45% in size; also: potency is read from the fitted curve at half-maximal effect
Summary of the method: as §2

[7] = A CellTox Green Cytotoxicity Assay to monitor cytotoxicity in HepG2 cells - 16 hour (AID 1224876); also: nearly all actives have a fitted effect of over 45% in size; also: potency is read from the fitted curve at half-maximal effect
Summary of the method: (§3)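 Real-time cytotoxicity: fluorescence of a cell-impermeant cyanine dye binding DNA of dead HepG2 cells, measured repeatedly (0–40 h) during compound exposure at 37 C. Cells seeded 600/well with reagent, dosed after 5 h.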

[8] = A CellTox Green Cytotoxicity Assay to monitor cytotoxicity in HepG2 cells - 24 hour (AID 1224878); also: nearly all actives have a fitted effect of over 45% in size; also: potency is read from the fitted curve at half-maximal effect
Summary of the method: as §3

[9] = A CellTox Green Cytotoxicity Assay to monitor cytotoxicity in HepG2 cells - 40 hour (AID 1224879); also: nearly all actives have a fitted effect of over 40% in size; also: potency is read from the fitted curve at half-maximal effect
Summary of the method: as §3

[10] = qHTS RealTime-Glo MT Cell Viability Assay in HepG2 cells - 32 hour (AID 1224877); also: nearly all actives have a fitted effect of over 55% in size
Summary of the method: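 Cell number in HepG2 cultures estimated from NanoLuc luminescence generated by metabolic reduction of a prosubstrate by living cells. The homogeneous, nonlytic format allowed repeated reads at 0, 8, 16, 24, 32 and 40 h of compound exposure.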

| Structure (SMILES) | Potency [1] | Potency [2] | Potency [3] | Potency [4] | max response [5] | Potency [6] | Potency [7] | Potency [8] | Potency [9] | Potency [10] | Potency [5] |
| --- | --- | --- | --- | --- | --- | --- | --- | --- | --- | --- | --- |
| CCN(CC)C(=O)/C(Cl)=C(\C)OP(=O)(OC)OC | inactive | inactive | inactive | inactive | -0.126% (inactive) and -1.25% (inactive) | inactive | inactive | inactive | inactive | – | – |
| CCCCN(CCCC)N=O | inactive | inactive | inactive | inactive | -0.0622% (inactive) and 14.1% (inactive) | inactive | inactive | inactive | inactive | inactive | – |
| c1ccc(P(c2ccccc2)c2ccccc2)cc1 | inactive | inactive | inactive | inactive | -31.4% (inactive) | inactive | inactive | inactive | inactive | inactive | – |
| COC(=O)c1sccc1S(=O)(=O)NC(=O)Nc1nc(C)nc(OC)n1 | inactive | inactive | inactive | inactive | 4% (inactive) and 6.48% (inactive) | inactive | inactive | inactive | inactive | inactive | – |
| CCN(CC)C(=O)SCc1ccc(Cl)cc1 | inactive | inactive | inactive | inactive | -8.77% (inactive) and 0.16% (inactive) | inactive | inactive | inactive | inactive | – | – |
| CC1(C)C(C=C(Cl)Cl)C1C(=O)OC(C#N)c1cccc(Oc2ccccc2)c1 (stereo not drawn) | inactive | inactive | inactive | inactive | -14.9% (inactive) and 6.86% (inactive) | inactive | inactive | inactive | inactive | – | – |
| NCc1cccnc1 | inactive | inactive | inactive | inactive | 0.404% (inactive) and -2.08% (inactive) | inactive | inactive | inactive | inactive | inactive | – |
| CCOP(=S)(OCC)O/N=C(\C#N)c1ccccc1 | inactive | inactive | inactive | inactive | 6.15% (inactive) and 1.47% (inactive) | inactive | inactive | inactive | inactive | – | – |
| Nc1c(Cl)cc([N+](=O)[O-])cc1Cl | inactive | inactive | inactive | inactive | -14.9% (inactive) | inactive | inactive | inactive | inactive | inactive | – |
| O=C(O)CC[N+](=O)[O-] | inactive | inactive | inactive | inactive | 0.345% (inactive) and -3.12% (inactive) | inactive | inactive | inactive | inactive | inactive | – |
| O=[N+]([O-])c1c(Cl)c(Cl)c(Cl)c(Cl)c1Cl | inactive | 21.8 µM (active) and inactive | inactive | inactive | 2.95% (inactive) and 16.6% (inactive) | inactive | inactive | inactive | inactive | inactive | – |
| CC(C)C(=O)OCC(C)(C)C(OC(=O)C(C)C)C(C)C (stereo not drawn) | inactive | inactive | inactive | inactive | -10.2% (inactive) and 4.91% (inactive) | inactive | inactive | inactive | inactive | – | – |
| C=CCc1ccc2c(c1)OCO2 | inactive | inactive | inactive | inactive | 13.1% (inactive) and 2.61% (inactive) | inactive | inactive | inactive | inactive | inactive | – |
| O=P(Oc1ccccc1)(Oc1ccccc1)Oc1ccccc1 | inactive | inactive | inactive | inactive | -17.9% (inactive) and -13.8% (inactive) | inactive | inactive | inactive | inactive | inactive | – |
| CCC(C)(C)c1ccc(O)cc1 | inactive | 49.5 µM (active) and 43.6 µM (active) | inactive | inactive | -5.76% (inactive) and -0.143% (inactive) | 49.5 µM (active) and 49 µM (active) | 44.1 µM (active) and 43.6 µM (active) | 49.5 µM (active) and 43.6 µM (active) and 23.9 µM (active) | 44.1 µM (active) and 38.9 µM (active) and 21.3 µM (active) | inactive | – |
| CN(C)c1ccc(C(=O)c2ccc(N(C)C)cc2)cc1 | inactive | inactive | – | inactive | – | inactive | inactive | inactive | 5.44 µM (active) and 1.95 µM (active) | inactive | 3.47 µM (active) |
| Cc1cccc(N)c1N | inactive | inactive | inactive | inactive | – | inactive | inactive | inactive | inactive | inactive | – |
| Cc1c(COC(=O)[C@@H]2[C@H](/C=C(\Cl)C(F)(F)F)C2(C)C)cccc1-c1ccccc1 | inactive | inactive | – | inactive | – | inactive | inactive | inactive | inactive | inactive | 19.1 µM (active) |
| CC(C)(OOC(C)(C)c1ccccc1)c1ccccc1 | inactive | 24.2 µM (active) and 49 µM (active) | inactive | inactive | -13.8% (inactive) and -15.4% (inactive) | 48.3 µM (active) and 49 µM (active) | inactive | inactive | inactive | – | – |
| Brc1ccc(Oc2cc(Br)c(Br)cc2Br)c(Br)c1 | inactive | inactive | – | inactive | – | inactive | inactive | inactive | inactive | – | 43.6 µM (active) |
| C=C(C)[C@H]1Cc2c(ccc3c2O[C@@H]2COc4cc(OC)c(OC)cc4[C@@H]2C3=O)O1 | 44.2 µM (active) and 27.5 µM (active) | inactive | 88.2 nM (active) and 15.5 nM (active) and 107 nM (active) | 24.5 µM (active) and inactive | – | inactive | inactive | 49.6 µM (active) and 38.9 µM (active) | 24.9 µM (active) and 24.5 µM (active) | – | 55.7 nM (active) and 11 nM (active) and 47.7 nM (active) |
